# The sample as a whole holds a higher share of hits than the screen did.
# CBX7 AlphaScr: blocks human CBX7 binding to H3K27me3 peptide | O95931 | AlphaScreen His6-CBX7 / biotin-H3K27me3 peptide binding; hits give low values | normalised signal (fraction of DMSO) (concentration not given with the values) | 1.1% of 66,000 active | AID 1224903; in the data active = normalised signal below about 0.5
# Target sequence (O95931 whole entry, looked up): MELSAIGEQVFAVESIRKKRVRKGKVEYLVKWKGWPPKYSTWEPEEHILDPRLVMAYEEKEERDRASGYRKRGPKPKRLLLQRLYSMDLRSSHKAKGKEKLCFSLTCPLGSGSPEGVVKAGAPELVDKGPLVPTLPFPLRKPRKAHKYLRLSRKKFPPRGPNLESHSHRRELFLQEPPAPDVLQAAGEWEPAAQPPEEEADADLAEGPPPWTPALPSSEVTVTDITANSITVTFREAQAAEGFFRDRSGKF
# Active calls of the source: *; ! = repeats disagree.
SMILES,CBX7 AlphaScr
Cc1ccc2c(c1)N(CCC(=O)NCc1ccccn1)C(=O)CO2,0.34*
CCOc1ccc2nc(N3CCCC(C(=O)N4CCN(c5cccc(C)c5)C(C)C4)C3)sc2c1 (stereo unspecified),0.49*
Brc1ccc(-c2csc(Nc3ccc4c(c3)OCO4)n2)cc1,0.35*!
CN1CCc2c(n(CC(O)CN3CCOCC3)c3ccccc23)C1=O (stereo unspecified),1.2
COc1ccccc1N1CCN(c2ncnc3ccccc23)CC1,1
COc1ccc(C2C(Oc3ccccc3C)C(=O)N2c2ccccc2Cl)cc1OC (stereo unspecified),1.2
CCOC(=O)c1c(NC(=O)c2ccc(OC)cc2)sc2c1CCC(CC)C2 (stereo unspecified),1.4
COc1ccc(-n2cnc3cc(Nc4nnc(C)c5ccccc45)ccc32)cc1,1.3
CCN1CCN(CCCNC2CC(=O)N(c3ccc(F)cc3)C2=O)CC1 (stereo unspecified),0.92
COC(=O)c1c[nH]n2c(NC3CCCCC3)c(-c3ccc(OCCC(C)C)c(OC)c3)nc12,0.37*
CCOC(=O)c1cnc2c(C(F)(F)F)cccc2c1Nc1ccc(N(C)C)cc1,0.16*
Cc1nc2ncnn2c(C)c1CCC(=O)Nc1ccccc1F,1.1
CC1CCN(c2cc(=O)n(Cc3ccc(F)cc3)c(=O)[nH]2)CC1,0.96
NC(=O)COc1ccc(Nc2nnc(-c3ccc(Cl)cc3)c3ccccc23)cc1,0.91
COc1ccccc1C(=O)NCc1nc2ccccc2n1Cc1ccccc1F,0.8
CCC1Sc2ccccc2N(CC(=O)NCCc2ccc(Cl)cc2)C1=O (stereo unspecified),1
COc1ccc(-n2c3c(cc(C(=O)Nc4ccc(OC)cc4OC)c2=O)C(=O)CC(C)(C)C3)cc1,1.1
COc1ccccc1OCCCCCCc1c(C)n[nH]c1C,0.5*
COc1cccc(-c2nc(-c3ccccc3)c(-c3cc([N+](=O)[O-])ccc3C)[nH]2)c1,0.47*
COc1ccc(-c2nc3ncccn3c2Nc2ccc(C)cc2)cc1,1
COc1ccc(OC)c(CNC(=O)CCc2cn(C)c3ccccc23)c1,0.95
Cc1ccc(CNC(=O)c2ccc3c(=O)n4c(nc3c2)CCCCC4)cc1,0.82
CC1=C(C(=O)Nc2cccc(C)n2)C(c2cccs2)C2=C(CCCC2=O)N1 (stereo unspecified),1
Cc1ccc2c(c1)Oc1cc([N+](=O)[O-])cc(Oc3cccc(Cl)c3Cl)c1C(=O)N2,0.2*
CCOc1ccc2nc(N3CCC(C(=O)N4CCN(C)CC4)CC3)sc2c1,1
SMILES,CBX7 AlphaScr
CCOc1ccc(NC(=O)c2cnc(Nc3ccc(OC)cc3)c3ccccc23)cc1,0.97
Cc1cccc(CN2CCN(CC(=O)NCCc3ccc(Cl)cc3)C2=O)c1,1
COc1ccc(Br)cc1CN(CCc1ccc2c(c1)OCO2)Cc1cccnc1,0.51
N#Cc1nc(COc2ccccc2F)oc1N1CCCC1,0.88
Cc1nc(C)c(-c2csc(Nc3ccc(Cl)cc3)n2)s1,0.59
COc1ccc(CN2CC(C(=O)NC3CCCC3)CC2=O)cc1 (stereo unspecified),1
C=CCc1cc(C)ccc1OCC(O)CN1CCN(c2ccccc2)CC1 (stereo unspecified),0.38*
O=C(NC1CC1)c1cc(-c2cccnc2)nc2ccccc12,1.1
COc1ccc(CCNC(=O)C2CCN(S(=O)(=O)c3cccc4cccnc34)CC2)cc1OC,1
O=C(CC1Sc2ccccc2NC1=O)Nc1ccc2c(c1)OCCO2 (stereo unspecified),1.2
CCCCN(CC)S(=O)(=O)c1ccc(C(=O)Nc2nc(-c3ccccn3)cs2)cc1,0.48*
CCC1Oc2ccc(C)cc2N(CC(=O)N2CC(C)CC(C)C2)C1=O (stereo unspecified),0.95
O=C1Nc2ccccc2SC(c2ccccc2)C1O (stereo unspecified),0.19*
Cc1oc(-c2ccc(Cl)cc2)nc1C(=O)NCCCN1CC(C)CC(C)C1 (stereo unspecified),1.1
CCC(=O)Nc1nc(C)c(-c2csc(Nc3ccc(OC)cc3)n2)s1,0.5*
CCN(c1ccccc1)c1ncnc2c1cnn2-c1ccc(Cl)cc1,0.98
Cc1ccc(C)c(-c2csc(NC(=O)c3ccc(S(=O)(=O)N4CC(C)CC(C)C4)cc3)n2)c1 (stereo unspecified),1
O=C(NCCCn1ccnc1)c1cc(-c2ccco2)on1,0.42*
CCCN1CCCc2cc(CN(CCCN3CCOCC3)C(=O)Nc3ccc(CC)cc3)ccc21,0.52
COc1ccc(-c2nnc(-c3ccc(S(=O)(=O)c4ccccc4)cc3)o2)cc1OC,0.92
Cc1c(C(=O)NC2CCCC2)oc2ccc(S(=O)(=O)N3CCCC(C)C3)cc12 (stereo unspecified),1.1
Cc1ccc(C)c(NC(=O)CSc2nccn2-c2cccc(Cl)c2)c1,0.93
CN1CCN(CCCNC(=O)CN2C(=O)CSc3ncccc32)CC1,1.1
CC(C)c1ccc2oc(-c3ccc(NC(=O)c4ccc(Cl)cc4)cc3)nc2c1,0.97
Cc1ccc(Nc2c(-c3c[nH]c4ccccc34)nc3cccc(C)n23)cc1,0.87
SMILES,CBX7 AlphaScr
Cc1ccc2c(c1)N(CCCC(=O)NCc1ccccn1)C(=O)CO2,1.3
COc1cc(C(=O)Nc2nnc(CSCc3ccccc3)s2)cc(OC)c1OC,1.1
N#Cc1nc(COc2ccc(Cl)cc2)oc1N1CCCCCC1,0.37*
Cc1ccc(OCc2nc(C#N)c(N3CCN(c4ccccc4)CC3)o2)cc1,0.46*
CCc1ccccc1Nc1nc(-c2c(C)nc3ncccn23)cs1,0.77
COc1ccc(CNC(=O)c2ccc(CNS(=O)(=O)c3ccccc3)cc2)cc1,0.99
CN(C1CCCCC1)S(=O)(=O)c1ccc(C(=O)Nc2nc(-c3ccncc3)cs2)cc1,0.96
Cc1ccc2c(c1)c1c3n2CCN(CCC(N)=O)C3CCC1 (stereo unspecified),0.97
CCOC(=O)C1CCN(Cc2nc(-c3cccc(Br)c3)oc2C)CC1,0.99
CCCOc1ccc(C(C)(O)CN2CCOCC2)cc1 (stereo unspecified),0.98
Cc1cccc(-c2nc(C(=O)NCc3ccc4c(c3)OCO4)c(C)o2)c1,0.74
O=C(CSc1nnnn1-c1ccc2c(c1)OCO2)Nc1ccccc1Cl,1
CCOC(=O)c1nnn(-c2nonc2N)c1CSc1cccc2cccnc12,0.99
Cc1ccc(C)c(NC(=O)CN(c2ccc(C(C)C)cc2)S(=O)(=O)c2c(C)nn(C)c2C)c1,1
O=C1CC(c2ccc(F)c(Br)c2)c2cc3c(cc2N1)OCO3 (stereo unspecified),0.95
COc1ccc(OC)c2[nH]c(=O)c(CCNC(=O)c3ccccc3C(F)(F)F)cc12,1.1
CCN(CC)CCCNC(=O)Cc1cn(C)c2ccccc12,0.98
CCC(Sc1nc(NCC2CCCO2)c2ccccc2n1)C(=O)Nc1ccc2c(c1)OCO2 (stereo unspecified),0.87
COc1ccc(-c2noc(C(c3ccccc3)c3ccccc3)n2)cc1,1.1
Cc1c(C(=O)N2CCC(C)CC2)sc2ncn(CC(=O)N3CC(C)CC(C)C3)c(=O)c12 (stereo unspecified),0.97
CCOC(=O)c1c(C)n(-c2ccc(C)cc2)c2ccc(OCC(O)CNC(CC)CO)cc12 (stereo unspecified),0.77
CCN(CC)S(=O)(=O)c1ccc2oc(C(=O)Nc3ccccc3Br)c(C)c2c1,1
Cc1ccc(NC(=O)c2cnn(-c3ccccc3)c2C2CCN(C(=O)OC(C)(C)C)CC2)cc1,0.99
CN(Cc1ccccc1)S(=O)(=O)c1ccc(C(=O)Nc2nnc(C3CC3)o2)cc1,0.5
Cc1noc(C)c1S(=O)(=O)N(CC(=O)NCc1cccs1)c1ccc(C(C)C)cc1,1.3
Cc1ccc2c(c1)c1c(n2CC(O)CN2CCCCC2C)CCCC1 (stereo unspecified),0.82

# Screening results from PubChem.
